Where “and” joins values, the source holds several entries; their conditions need not be identical. Equal entries are not always repeated. Records with an inconclusive call do not appear. Calls of active or inactive are those of the source. Unless noted, calls follow the shape of the dose curve; as a rule, active = well fitted curve in the direction sought with a large enough effect in the repeat runs; inconclusive = weak or mixed curves; inactive = no such curve, though single readings can be large; an effect the other way counts as inactive or inconclusive.
What was measured:
[1] = qHTS assay to identify small molecule antagonists of the estrogen related receptor (ERR) signaling pathway from Tox21 library - cell viability counter screen (AID 1224834); also: nearly all actives have a fitted effect of over 30% in size
In short: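 ERR reporter cells were plated 6 h before compound addition, then exposed to test compounds in DMSO for 17.5 h at 37 C. Viability was read as CellTiter-Fluor fluorescence after a 30-minute incubation at 37 C.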

[2] = biological target: Luciferin 4-monooxygenase (Photinus pyralis) (UniProt P08659); assay: qHTS assay to identify small molecule inhibitors of firefly luciferase (AID 1224835); also: nearly all actives have a fitted effect of over 25% in size
In short: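 Quantitative HTS format; KM concentrations of both substrates. Purified P. pyralis FLuc activity quantified from luminescence images.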

[3] = qHTS assay to identify small molecule agonists of the constitutive androstane receptor (CAR) signaling pathway - cell viability counter screen (AID 1224836); also: nearly all actives have a fitted effect of over 45% in size
In short: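 Counter screen multiplexed with the CAR reporter readout: HepG2 cells co-transfected with hCAR and the CYP2B6-2.2kb construct receive a 15-concentration compound series and 0.75 uM PK11195 (final), then CellTiter-Fluor fluorescence is read after 23 h.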

[4] = biological target: Nuclear receptor subfamily 1 group I member 3 (Homo sapiens) (UniProt Q14994); assay: qHTS assay to identify small molecule antagonists of the constitutive androstane receptor (CAR) signaling pathway (AID 1224838); also: nearly all actives have a fitted effect of over 40% in size
In short: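 HepG2 cells stably co-transfected with hCAR and a CYP2B6-2.2kb luciferase reporter were seeded 4 h before compound addition at 15 concentrations. Cells were stimulated with 50 nM CITCO (final) for 24 h at 37 C; luciferase luminescence was then read.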

[5] = qHTS assay to identify small molecule antagonists of the estrogen related receptor signaling pathway with the pleiotropic PPARgamma coactivator (PGC) from Tox21 10K library - cell viability counter screen (AID 1224840; active = well fitted cell-killing curve with a large enough effect in the repeat runs, not every such curve was filed as active; also: nearly all actives have a fitted effect of over 40% in size)
In short: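 PGC/ERR cells were seeded at 2,000 cells/well and left 6 hours at 37 C/5% CO2 before pin-tool addition of compounds in DMSO. After 17.5 hours at 37 C, CellTiter-Fluor was added and fluorescence read 30 minutes later.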

[6] = qHTS assay to identify small molecule antagonists of the estrogen related receptor signaling pathway with the pleiotropic PPARgamma coactivator (PGC) from Tox21 10K library (AID 1224841; call rule not given here; also: actives are mostly falling curves and most rising ones were filed inactive; nearly all actives have a fitted effect of over 50% in size)
In short: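 PGC/ERR reporter cells were seeded at 2,000 cells/well and held 6 hours at 37 C/5% CO2 before pin-tool addition of compounds in DMSO. After 18 hours at 37 C, One-Glo was added and luminescence read after 30 minutes at room temperature.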

[7] = qHTS assay to identify small molecule agonists of the estrogen related receptor signaling pathway with the pleiotropic PPARgamma coactivator (PGC) from Tox21 10K library (AID 1224842); also: nearly all actives have a fitted effect of over 15% in size
In short: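 PGC/ERR reporter cells (NTP line) were seeded 2,000 per well, rested 6 h at 37 C/5% CO2, then pin-dosed with compounds in DMSO for 18 h at 37 C; luciferase read by One-Glo luminescence after 30 min at room temperature.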

[8] = qHTS assay to identify small molecule agonists of the hypoxia (HIF-1) signaling pathway - cell viability counter screen (AID 1224844; calls by dose curve; also: nearly all actives have a fitted effect of over 50% in size)
In short: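 HRE-bla ME-180 cells in medium with 0.5% dialyzed FBS were preincubated 5 hrs at 37C, exposed to compounds for 17 hrs, then viability was read as CellTiter-Glo luminescence after 30 min at room temperature, in the reporter wells.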

[9] = qHTS assay to identify small molecule agonists of H2AX (AID 1224845; active = well fitted activation curve with a large enough effect in the signal ratio in the repeat runs, not every such curve was filed as active; the % refers to the signal ratio)
In short: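 Wild-type CHO-K1 cells plated overnight, then exposed 3 hr at 37C to compounds at 15 concentrations (0.76% DMSO). Lysed, then HTRF anti-pH2AX(S139)-cryptate/anti-H2AX-d2 detection after 24 hr at room temperature; emissions 665 and 620 nm.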

[10] = qHTS assay to identify small molecule agonists of the hypoxia (HIF-1) signaling pathway (AID 1224846; active = well fitted activation curve with a large enough effect in the signal ratio in the repeat runs, not every such curve was filed as active; the % refers to the signal ratio)
In short: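 HRE-bla ME-180 cells (beta-lactamase reporter under hypoxia response element) were plated at 2,000 cells/well in medium with 0.5% dialyzed FBS, rested 5 hrs, then given compounds in DMSO for 17 hrs at 37C, 5% CO2. Reporter induction was read with CCF4-AM FRET substrate.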

[11] = qHTS assay to identify small molecule agonists of H2AX - cell viability counter screen (AID 1224847; calls by dose curve; also: top concentration of the series differs between compounds; nearly all actives have a fitted effect of over 30% in size)
In short: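 We seed wild-type CHO-K1 cells overnight, treat them for 3 hr at 37C with compounds in 15-concentration series, and quantify remaining viability by CellTiter-Glo luminescence.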

[12] = qHTS assay to identify small molecule antagonists of the estrogen related receptor (ERR) signaling pathway from Tox21 library (AID 1224848); also: nearly all actives have a fitted effect of over 50% in size
In short: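 Screening used an ERR reporter line supplied by NTP, exposed for 18 h at 37 C to library compounds delivered in DMSO. Signal was luciferase luminescence developed with ONE-Glo at room temperature for 30 min.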

[13] = qHTS assay to identify small molecule agonists of the estrogen related receptor (ERR) signaling pathway from Tox21 library (AID 1224849; calls by dose curve; also: nearly all actives have a fitted effect of over 15% in size); conditions: ERR reporter cell line, ONE-Glo luciferase, 18 h; at 92.4 µM (top of the series) unless noted
In short: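 ERR reporter cell line (NTP) seeded, rested 6 h at 37 C/5% CO2, then pinned with Tox21 compounds in DMSO. After 18 h at 37 C, ONE-Glo luciferase luminescence was read following 30 min at room temperature.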

[14] = qHTS RealTime-Glo MT Cell Viability Assay in HepG2 cells - 24 hour (AID 1224867); also: nearly all actives have a fitted effect of over 50% in size
In short: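 Luminescence read-out: viable HepG2 cells reduce a prosubstrate to a NanoLuc substrate, giving a signal proportional to live cell number. Reads taken at 0, 8, 16, 24, 32 and 40 h of compound exposure at 37 C.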

[15] = qHTS RealTime-Glo MT Cell Viability Assay in HEK293 cells - 32 hour (AID 1224868)
In short: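 Nonlytic real-time viability readout: viable cells convert prosubstrate to NanoLuc substrate, giving luminescence proportional to live cell number. HEK293, 600 cells/well, compound added after 5 h, continuous culture at 37 C.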

[16] = A CellTox Green Cytotoxicity Assay to monitor cytotoxicity in HEK293 cells - 0 hour (AID 1224869); also: nearly all actives have a fitted effect of over 50% in size
In short: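 HEK293 cells premixed with CellTox Green dye were seeded at 600 cells/well and left 5 h at 37 C/5% CO2 before pin transfer of 23 nL compound in DMSO. Fluorescence from dye bound to dead-cell DNA was read during 40 h treatment.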

[17] = qHTS RealTime-Glo MT Cell Viability Assay in HepG2 cells - 40 hour (AID 1224870); also: nearly all actives have a fitted effect of over 50% in size
In short: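 HepG2 cells mixed with RealTime-Glo MT reagents (NanoLuc plus cell-permeant prosubstrate) were seeded at 600 cells/well, incubated 5 h at 37 C/5% CO2, then pinned with compounds in DMSO; nonlytic luminescence tracked viability during 40 h treatment.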

[18] = biological target: Thyrotropin receptor (Homo sapiens) (UniProt P16473); assay: qHTS assay to identify small molecule agonists of the thyroid stimulating hormone receptor (TSHR) signaling pathway (AID 1224843; calls by dose curve; also: nearly all actives have a fitted effect of over 45% in size)
In short: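 Cell line HEK293 with TSHR; density 800/well. Exposure 30 min RT. Readout HTRF cAMP (cAMP-d2/anti-cAMP-cryptate), 1 h RT before reading.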

[19] = qHTS assay to identify small molecule antagonists of the constitutive androstane receptor (CAR) signaling pathway - cell viability counter screen (AID 1224837); also: nearly all actives have a fitted effect of over 45% in size
In short: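 HepG2 cells stably expressing hCAR and a CYP2B6-2.2kb reporter were plated and pre-incubated 4 hr at 37 C/5% CO2, then given compounds at 15 concentrations plus 50 nM CITCO (final). After 23 hr, viability was read by CellTiter-Fluor fluorescence.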

[20] = biological target: Nuclear receptor subfamily 1 group I member 3 (Homo sapiens) (UniProt Q14994); assay: qHTS assay to identify small molecule agonists of the constitutive androstane receptor (CAR) signaling pathway (AID 1224839); also: nearly all actives have a fitted effect of over 15% in size
In short: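 A 15-concentration quantitative screen uses HepG2 cells co-transfected stably with human CAR and CYP2B6-2.2kb reporter. Treatment lasts 24 h with 0.75 uM PK11195 final present; ONE-Glo luminescence is the signal.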
% is scaled to controls: 0 for no effect and ±100 for the full control effect.

Chain of Luciferin 4-monooxygenase (Photinus pyralis) (P08659 whole entry, looked up): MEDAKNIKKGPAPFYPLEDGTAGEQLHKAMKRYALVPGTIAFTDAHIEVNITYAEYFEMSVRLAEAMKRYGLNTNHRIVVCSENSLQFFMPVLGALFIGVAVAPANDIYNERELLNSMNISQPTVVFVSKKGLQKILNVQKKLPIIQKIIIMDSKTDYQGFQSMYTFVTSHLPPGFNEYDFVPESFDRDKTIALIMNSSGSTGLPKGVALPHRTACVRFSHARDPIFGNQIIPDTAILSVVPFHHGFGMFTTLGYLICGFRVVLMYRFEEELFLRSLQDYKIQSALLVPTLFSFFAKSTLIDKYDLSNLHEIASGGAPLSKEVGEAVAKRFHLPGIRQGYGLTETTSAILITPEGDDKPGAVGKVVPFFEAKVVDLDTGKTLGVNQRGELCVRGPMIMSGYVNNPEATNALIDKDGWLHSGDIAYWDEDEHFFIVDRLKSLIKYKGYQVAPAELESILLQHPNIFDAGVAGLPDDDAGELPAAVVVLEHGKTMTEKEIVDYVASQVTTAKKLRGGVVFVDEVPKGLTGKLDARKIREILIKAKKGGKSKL
Chain of Thyrotropin receptor (Homo sapiens) (P16473 whole entry, looked up): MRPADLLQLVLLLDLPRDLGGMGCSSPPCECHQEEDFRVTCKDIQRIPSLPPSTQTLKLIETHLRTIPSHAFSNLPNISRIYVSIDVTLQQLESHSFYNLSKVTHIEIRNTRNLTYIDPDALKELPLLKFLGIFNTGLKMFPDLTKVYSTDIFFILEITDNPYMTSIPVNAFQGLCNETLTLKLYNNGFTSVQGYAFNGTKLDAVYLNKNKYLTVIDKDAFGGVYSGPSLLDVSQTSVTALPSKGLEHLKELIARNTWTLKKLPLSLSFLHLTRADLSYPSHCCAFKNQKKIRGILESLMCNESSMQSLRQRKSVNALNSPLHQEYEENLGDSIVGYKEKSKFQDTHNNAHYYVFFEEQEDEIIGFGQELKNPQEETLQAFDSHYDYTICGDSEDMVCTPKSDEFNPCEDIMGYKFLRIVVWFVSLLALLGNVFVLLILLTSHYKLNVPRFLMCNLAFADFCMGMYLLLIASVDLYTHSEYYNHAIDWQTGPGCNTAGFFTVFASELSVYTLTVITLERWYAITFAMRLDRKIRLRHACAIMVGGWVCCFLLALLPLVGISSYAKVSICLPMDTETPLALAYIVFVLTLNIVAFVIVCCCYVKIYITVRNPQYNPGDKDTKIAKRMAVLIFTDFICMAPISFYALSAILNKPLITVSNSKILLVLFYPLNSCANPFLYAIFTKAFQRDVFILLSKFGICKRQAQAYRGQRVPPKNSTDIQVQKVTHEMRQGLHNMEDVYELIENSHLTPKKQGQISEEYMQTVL
Chain of Nuclear receptor subfamily 1 group I member 3 (Homo sapiens) (Q14994 whole entry, looked up): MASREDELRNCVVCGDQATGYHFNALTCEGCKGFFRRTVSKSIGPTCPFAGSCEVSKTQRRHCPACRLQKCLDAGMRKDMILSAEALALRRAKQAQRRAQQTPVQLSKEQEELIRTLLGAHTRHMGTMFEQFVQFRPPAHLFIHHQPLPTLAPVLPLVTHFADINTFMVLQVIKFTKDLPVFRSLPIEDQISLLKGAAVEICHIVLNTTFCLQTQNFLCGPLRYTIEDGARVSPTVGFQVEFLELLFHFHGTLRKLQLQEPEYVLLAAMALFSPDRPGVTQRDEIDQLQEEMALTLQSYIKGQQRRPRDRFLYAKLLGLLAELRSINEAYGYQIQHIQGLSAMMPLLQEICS

O=C(c1ccccc1)C1CCCCC1
inactive: Potency [1] | Potency [2] | Potency [3] | Potency [4] | Potency [5] | Potency [6] | outcome [7] | Potency [8] | outcome [9] | outcome [10] | Potency [11] | Potency [12] | activity change, positive = activation [13] 3.6% | Potency [14] | Potency [15] | Potency [16] | Potency [17]

CC(=O)OCC(CCn1cnc2cnc(N)nc21)COC(C)=O
inactive: Potency [1] | Potency [2] | Potency [3] | Potency [5] | Potency [18] | Potency [8] | outcome [9] | Potency [11] | Potency [14] | Potency [15] | Potency [16] | Potency [17]

CCCCOCCOCCOCc1cc2c(cc1CCC)OCO2
inactive: Potency [1] | Potency [3] | Potency [19] | Potency [4] | Potency [5] | Potency [8] | outcome [9] | outcome [10] | Potency [11] | Potency [14] | Potency [15] | Potency [16]

NC(=O)c1cn(Cc2c(F)cccc2F)nn1
inactive: Potency [1] | Potency [2] | Potency [19] | Potency [4] | Potency [20] | Potency [5] | Potency [18] | Potency [8] | outcome [9] | Potency [11] | Potency [14] | Potency [15] | Potency [16] | Potency [17]

O=C1NC(=O)[C@@]2(CCOc3ccc(F)cc32)N1
inactive: Potency [1] | Potency [2] | Potency [3] | Potency [5] | Potency [18] | Potency [8] | outcome [9] | outcome [10] | Potency [11] | Potency [14] | Potency [15] | Potency [16]

CCOC(=O)[C@H](CCc1ccccc1)N[C@@H](C)C(=O)N1[C@H](C(=O)O)C[C@@H]2CCC[C@@H]21
inactive: Potency [2] | Potency [3] | Potency [19] | Potency [4] | Potency [20] | Potency [5] | Potency [6] | outcome [7] | Potency [18] | Potency [8] | outcome [9] | Potency [11] | Potency [12] | Potency [14] | Potency [15] | Potency [16]

C=C1CC[C@H]2C[C@@H]1C2(C)C
inactive: Potency [1] | Potency [2] | Potency [3] | Potency [5] | Potency [18] | Potency [8] | outcome [9] | Potency [11] | Potency [14] | Potency [15] | Potency [16] | Potency [17]

O=C1CCCCCCCCCCCN1
inactive: Potency [1] | Potency [2] | Potency [3] | Potency [4] | Potency [18] | Potency [8] | outcome [9] | Potency [11] | Potency [14] | Potency [15] | Potency [16] | Potency [17]

NS(=O)(=O)c1ccc(C(=O)O)cc1
inactive: Potency [1] | Potency [2] | Potency [3] | Potency [4] | Potency [5] | Potency [6] | outcome [7] | Potency [18] | Potency [8] | outcome [9] | Potency [11] | Potency [12] | Potency [14] | Potency [15] | Potency [16] | Potency [17]

O=C(O)c1ccccc1OP(=O)(O)O
inactive: Potency [1] | Potency [2] | Potency [3] | Potency [4] | Potency [5] | Potency [6] | outcome [7] | Potency [18] | Potency [8] | outcome [9] | Potency [11] | Potency [12] | Potency [14] | Potency [15] | Potency [16] | Potency [17]

CCSC(=O)N(CC(C)C)CC(C)C
inactive: Potency [1] | Potency [2] | Potency [3] | Potency [4] | Potency [5] | Potency [6] | outcome [7] | Potency [8] | outcome [9] | outcome [10] | Potency [11] | Potency [12] | activity change, positive = activation [13] 3.6% | Potency [14] | Potency [15] | Potency [16]

CN1CCCC1
inactive: Potency [1] | Potency [2] | Potency [3] | Potency [4] | Potency [20] | Potency [6] | outcome [7] | Potency [8] | outcome [9] | outcome [10] | Potency [11] | Potency [12] | activity change, positive = activation [13] 4.55% | Potency [14] | Potency [15] | Potency [16]

CCCCCSCCCCC
inactive: Potency [2] | Potency [3] | Potency [19] | Potency [4] | Potency [20] | Potency [5] | Potency [6] | outcome [7] | Potency [18] | Potency [8] | outcome [9] | outcome [10] | Potency [11] | Potency [12] | activity change, positive = activation [13] 6.38% | Potency [14] | Potency [15] | Potency [16] | Potency [17]

CS(=O)(=O)O
inactive: Potency [2] | Potency [3] | Potency [19] | Potency [4] | Potency [20] | Potency [5] | Potency [6] | outcome [7] | Potency [18] | Potency [8] | outcome [9] | outcome [10] | Potency [11] | Potency [12] | activity change, positive = activation [13] 3.34% | Potency [14] | Potency [15] | Potency [16]

O=[N+]([O-])c1ccc(F)cc1F
inactive: Potency [1] | Potency [2] | Potency [3] | Potency [4] | Potency [20] | Potency [5] | Potency [6] | outcome [7] | Potency [8] | outcome [9] | Potency [11] | Potency [12] | activity change, positive = activation [13] 3.35% | Potency [14] | Potency [15] | Potency [16] | Potency [17]

CC(=O)OC/C=C(\C)CC/C=C(\C)CCC=C(C)C
inactive: Potency [2] | Potency [3] | Potency [19] | Potency [4] | Potency [20] | Potency [5] | Potency [6] | outcome [7] | Potency [18] | Potency [8] | outcome [9] | outcome [10] | Potency [11] | Potency [12] | activity change, positive = activation [13] 1.18% and 2.19% | Potency [14] | Potency [15] | Potency [16] | Potency [17]
